Results filed as inconclusive are left out. A call without a number means that no potency is given here. Values without a mark were called inactive. Calls of active or inactive are those of the source. Calls come from the whole dose curve; as a rule, active = well fitted activation curve with a large enough effect in the signal ratio in the repeat runs (not every such curve was filed as active); inconclusive = weak or mixed curves; inactive = flat fitted curve, though single readings scatter; the % refers to the signal ratio.
Potency is the fitted concentration of half-maximal effect.

The test in a line: p53 small molecule agonists, cell-based qHTS assay (AID 1963582). The note with it: HCT-116 p53RE-bla reporter, beta-lactamase FRET ratio, 16 h; series mostly up to 66 µM. An excerpt: National Center for Advancing Translational Sciences [NCATS]
Division of Preclinical Innovation [DPI]
U.S. Environmental Protection Agency [EPA]
National Institutes of Environmental Health Sciences [NIEHS]
National Toxicology Program [NTP]
U.S. Food and Drug Administration [FDA]
p53, a tumor suppressor protein, is activated following cellular insult, including DNA damage and other cellular stresses. The activation of p53 regulates cell fate by inducing DNA repair, cell cycle arrest, apoptosis, or cellular senescence. The activation of p53, therefore, is a good indicator of DNA damage and other cellular stresses. […] The activation of the reporter gene under culture conditions can be detected by fluorescence intensity. This cell line was used to screen the Tox21 10K compound library in a 1536-well plate format and to identify agonists that activate the p53 signaling pathway.
Tox21 Assay Protocol Summary:
The p53RE-bla cells were dispensed at 4,000 cells/5 ul/well in 1536-well black wall/clear bottom plates using a Multidrop dispenser. After the assay plates were incubated at a 37 C/5% CO2 incubator for 5 hours, 23 nL of compounds dissolved in DMSO, positive controls or DMSO only was transferred to the assay plate by a pin tool. The plates were incubated at 37 C for 16 hours. After 1 uL of LiveBLAzerTM B/G FRET substrate was added using a Flying Reagent Dispenser, the plates were incubated at room temperature for 2 hours, and fluorescence intensity was measured by an Envision plate reader.
Background: Quantitative high-throughput screening tests each substance at several concentrations.
For the molecule `CCN(CC)c1ccc(C(=C2C=CC(=[N+](CC)CC)C=C2)c2ccc(S(=O)(=O)O)cc2S(=O)(=O)[O-])cc1`, the Potency entry is “inactive”.

Regarding `O=C1OCc2ccccc21`, the Potency result was “inactive”. For the molecule `CN1Cc2cc(C(=O)N3CCC(C4CCNCC4)CC3)ccc2N[C@@H](CC(=O)O)C1=O`, the Potency result was “inactive”. Consider `CNCc1ccccc1`, for which the Potency entry is “inactive”.

Turning to `Cc1ccccc1N1C(=O)c2cc(S(N)(=O)=O)c(Cl)cc2NC1C` (stereo not given), the Potency entry is “inactive”. Regarding `CC[C@@H](N)CO`, the Potency result is “inactive”.

In the case of `NC[C@H]1O[C@H](O[C@H]2[C@H](O[C@@H]3O[C@H](CO)[C@@H](O)[C@H]3O)C(O)[C@H](N)C[C@@H]2N)[C@H](N)[C@@H](O)[C@@H]1O` (stereo not given in full), the activation was -3.27% [at 5.99 µM].

`CNC(=O)c1ccccc1Sc1ccc2c(/C=C/c3ccccn3)n[nH]c2c1`: the Potency is 1.41 µM (active). Still for that read-out and setting: as for `COC(=O)CC#N`, the entry is “inactive”; as for `Cc1ccco1`, “inactive”; as for `CC[C@H]1OC(=O)[C@H](C)[C@@H](O[C@H]2C[C@@](C)(OC)[C@@H](O)[C@H](C)O2)[C@H](C)[C@@H](O[C@@H]2O[C@H](C)C[C@H](N(C)C)[C@H]2O)[C@](C)(O)C[C@@H](C)C(=O)[C@H](C)[C@@H](O)[C@]1(C)O`, “inactive”.

Regarding `Nc1cc(S(=O)(=O)O)ccc1O`, the Potency entry is “inactive”. The same measure, in the same setting: next, `CC(C)CCCCCCOC(=O)c1ccc(C(=O)OCCCCCCC(C)C)c(C(=O)OCCCCCCC(C)C)c1`: “inactive”; `N#Cc1c(F)cccc1F`: “inactive”; `O=C(CCCN1CCN(c2ccccn2)CC1)c1ccc(F)cc1`: “inactive”. The same measure, in the same setting: next, `C/C(=N\[Si](C)(C)C)O[Si](C)(C)C`: “inactive”. Consider `Oc1cc(O)c(Cl)cc1Cl`, for which the Potency result is “inactive”. Regarding `CC(=O)Nc1ccc(C)cc1C`, the Potency result is “inactive”.

Consider `CCCCN1C=CN(C)C1`, for which the activation was -0.772% [at 13.5 µM]. With `NC(=O)C(c1ccccc1)(c1ccccc1)[C@@H]1CCN(CCc2ccc3c(c2)CCO3)C1`, the Potency result is “inactive”. For `CCCCN(CCCC)CCCOC(=O)c1ccc(N)cc1`, the Potency entry was “inactive”.

In the case of `OC[C@H](Cc1cccc(O)c1)[C@H](CO)Cc1cccc(O)c1`, the Potency entry is “inactive”.

As for `CCCC(=O)OCCC(C)C`, the Potency entry was “inactive”.

Regarding `Cc1cc(C(C)(C)C)cc(C)c1CC1=NCCN1`, the Potency entry was “inactive”.

In the case of `O=NN(CCCl)C(=O)NCCCl`, the Potency entry was “inactive”. In the case of `C=C(C)CCCC(C)CCO` (stereo not given), the Potency result is “inactive”. Same read-out and setting: as for `CCCCOCCOC(=O)COc1ccc(Cl)cc1Cl`, the entry is “inactive”; as for `CC(C(=O)O)c1ccc(CC2CCCC2=O)cc1` (stereo not given), “inactive”; as for `Cc1ccc(C=O)s1`, “inactive”. As to `CC[N+](C)(CC)CCOC(=O)C(O)(c1ccccc1)C1CCCCC1` (stereo not given), the Potency entry was “inactive”.

Take `CCN(CC)CCSC(=O)C(c1ccccc1)c1ccccc1`: the Potency result was “inactive”. Take `CCNS(=O)(=O)c1ccc(C)cc1`: the Potency entry was “inactive”. Still for that read-out and setting: next, `C=C(C)C(=O)OCC[N+](C)(C)C`: “inactive”; `Oc1cc2ccccc2cc1O`: “inactive”. For the molecule `CCCCCCCCCCCCCCCCCl`, the activation was 0.101% [at 13.5 µM]. The same measure, in the same setting: next, `CCCCCCCCCCOc1cc2c(=O)c(C(=O)OCC)c[nH]c2cc1OCC`: 4.71% [at 5.99 µM]. Turning to `CCCCNS(=O)(=O)c1ccc(C)cc1`, the Potency entry was “inactive”. On the same count and under the same terms, as for `N#CCc1ccc(Cl)cc1Cl`, the entry is “inactive”; as for `NC(=O)C(=O)N/N=C/c1ccc([N+](=O)[O-])o1`, “inactive”; as for `O=C(O)c1ccncc1`, “inactive”.

The record behind these values is PubChem BioAssay (Tox21).
